# In all, about 13,000 compounds went through this assay and about 3,200 (25%) showed an effect of 50% or more. The list shows a part of the results.
# System: P. falciparum stage V gametocytes
# Set-up: BacTiter-Glo ATP luminescence viability of purified stage V gametocytes in 384-well plates, per cent inhibition versus DMSO
# Conditions: 48 h, 5 µM; inhibitor
row,Structure (SMILES),% Inhibition
1,CS(=O)(=O)Nc1ccc(-c2ccc3ccnc(N)c3c2)cc1 [TCMDC-136788],43.95%
2,COc1ccc(S(=O)(=O)NCCCC2CCN(CCCCCNC(=O)C=Cc3ccc(Cl)c(Cl)c3)CC2)cc1 [TCMDC-139587],105.9%
3,COc1cccc(CCNC(C)Cc2ccc(OCCCCOc3ccccc3)cc2)c1 (centres unmarked) [TCMDC-140020],127.9%
4,C=Cc1ccccc1C1(O)CCN(CCCCNC(=O)c2ccc(-c3ccc(C#N)cc3)cc2)CC1 [TCMDC-135786],28.95%
5,CCOC(=O)CC[C@@H](NC(=O)c1ccc(NCc2ccc3ccc4nc(C)[nH]c(=O)c4c3c2)cc1F)C(=O)N[C@@H](Cc1c[nH]c2ccccc12)C(=O)OCC [TCMDC-137320],27.07%
6,CCC(CC)(CCC#N)CN(C[C@@H](O)[C@H](Cc1ccccc1)NC(=O)OC(C)(C)C)S(=O)(=O)c1ccc(OC)cc1 [TCMDC-138270],4.425%
7,CCCc1ccc(NC(=O)c2ccc(CN3CCCN(CC4CCCCC4)CC3)cc2)cc1 [TCMDC-136420],-21.41%
8,O=C(Nc1ccc(N2CCCN(Cc3cccc(F)c3)CC2)cc1)c1ccc(F)cc1 [TCMDC-135020],-31.48%
9,O=C(Nc1cc(F)cc(-c2cccnc2)c1)c1ccc2c(=O)n(Cc3ccccc3)cnc2c1 [TCMDC-132372],12.04%
10,O=C(/C=C/c1ccc(Cl)c(Cl)c1)NCCCCCN1CCC(CCNC(=O)c2snnc2-c2ccccc2)CC1 [TCMDC-140007],-18.32%
11,CCc1cccc(C)c1-n1nc(-c2cc(C(C)(C)C)oc2C)cc1N [TCMDC-134028],9.67%
12,COc1cc(F)c2ncc(Cl)c(CCN3CCC(NCc4ccc5c(n4)NC(=O)CO5)CC3)c2c1 [TCMDC-135621],-16.17%
13,COc1ccc2[nH]c(C(=O)Nc3ccc4nc(-c5ccccc5)[nH]c4c3)cc2c1 [TCMDC-134305],-25.97%
14,COC(=O)c1ccc(CC(C)NCC(O)c2cccc(Cl)c2Cl)cc1 (centres unmarked) [TCMDC-131483],20.31%
15,O=S(=O)(Nc1ccc(CCN2CCC(N3CCCCC3)CC2)cc1)c1ccc2ccccc2c1 [TCMDC-134079],52.17%
16,CC(C)CNCc1cccc(-c2ccc(CN(C(=O)c3cccs3)C3CCN(Cc4ccccc4)CC3)cc2)c1 [TCMDC-140569],103.7%
17,Clc1ccc2c(NCc3ccccn3)ccnc2c1 [TCMDC-125103],3.053%
18,COC(=O)c1ccc(CC(C)NCC(O)c2cccc(Oc3cccc(C(F)(F)F)c3)c2)cc1 (stereo not drawn) [TCMDC-131489],30.29%
19,COc1cc(Cc2cnc(N)nc2N)ccc1Oc1ccc(N)cc1 [TCMDC-138639],-31.17%
20,CC(C)c1ccc(NC(=S)NN=Cc2ccccn2)cc1 [TCMDC-125520],108.1%
21,Oc1[nH]c2ccccc2c1N=NC(=S)N1CCOCC1 [TCMDC-124263],29.38%
22,Cc1ccc2sc(N(CCCn3ccnc3)C(=O)c3ccco3)nc2c1C [TCMDC-124922],21.61%
23,O=C(NCCCCN1CCC(c2ccc(-c3ccco3)cc2)CC1)c1ccc(NC(=O)c2ccc(Cl)cc2)cc1 [TCMDC-138321],113.6%
24,Cc1ccc(N2CCc3c(-c4cc5cccnc5nc4C)cc(C)nc32)c(Cl)c1 [TCMDC-136379],19.51%

row,Structure (SMILES),% Inhibition
1,CS(=O)(=O)CCNCc1nc(-c2ccc3c(Nc4ccc(F)c(O)c4)ccnc3c2)cs1 [TCMDC-138437],-66.48%
2,CCc1cc2c(N)nc(N)nc2nc1-c1ccccc1 [TCMDC-131931],14.27%
3,COc1ccc2nccc(N3CCN(CCNCc4ccc5c(n4)NC(=O)CS5)CC3)c2n1 [TCMDC-141967],-20.32%
4,Cc1cc(-c2ccc(NC(=O)c3coc4ccc(N5CC(C)N(C)C(C)C5)cc34)cc2C)cc(C)n1 (stereo not drawn) [TCMDC-141310],-15.05%
5,CCN(CCCN1CCCCC1)c1cc(C)nc(Nc2ccc(C)c(Cl)c2)n1 [TCMDC-132438],-8.632%
6,CC(C)(C)c1ccc(CN2CCC(CNC(=O)c3cc(-c4cccc(F)c4)cs3)C2)cc1 (stereo not drawn) [TCMDC-134444],110.8%
7,Nc1ccc2c(N)c3ccccc3nc2c1 [TCMDC-132034],26.54%
8,Br.CC[C@H]1CN2CCc3cc(OC)c(OC)cc3[C@@H]2C[C@@H]1CC1=NCCc2c1[nH]c1ccc(OCc3ccccc3)cc21 [TCMDC-137627],69.01%
9,Cc1ccc(OC2CCN(c3ccc(C(=O)NC4CC4)cn3)CC2)cc1 [TCMDC-134059],7.555%
10,N#Cc1c(F)cc(N2CCC(NCC[C@H](N)Cc3ccc(F)c(F)c3)CC2)cc1F [TCMDC-132121],103.9%
11,CC(C)CN1CCN(c2nc(C#N)c3c(c2C(=S)NC2CCCCC2)CC(C)(C)OC3)CC1 [TCMDC-124173],83.9%
12,c1ccc(CNc2nc(NCCN3CCCCC3)nc3ccccc23)cc1 [TCMDC-137554],18.64%
13,NC(N)=NC(=O)Nc1cc(Cl)c(Br)c(Cl)c1 [TCMDC-137507],-11.69%
14,Cc1nc(-c2ccc(-c3ccc(NC(=O)Nc4ccc(I)c(OCCN(C)C)c4)cc3)c(C)c2)no1 [TCMDC-139107],-54.47%
15,COC(=O)C(NC(=O)c1ccc(-c2ccc(-c3nc4ccccc4[nH]3)s2)cc1)c1ccc(O)cc1 (stereo not drawn) [TCMDC-132371],-16.97%
16,Cc1nc2nc(N)nc(N)c2c(C)c1Cc1cccc(C(N)=O)c1 [TCMDC-137643],17.6%
17,CNc1nc(NN=Cc2ccccc2Cl)nc(Nc2cccc(C(F)(F)F)c2)n1 [TCMDC-124188],-11.55%
18,Cc1nc(-c2ccncc2)sc1C(=O)Nc1ccc(Cl)cc1C(=O)Nc1ccc(Cl)cc1 [TCMDC-136515],3.625%
19,O=C(Cc1ccc[n+]([O-])c1)Nc1cccc(-c2cccc(-c3nc4cc(F)ccc4[nH]3)c2)c1 [TCMDC-136989],-50%
20,CC1(C)N=C(N)N=C(N)N1OCCCOc1c(Cl)cc(Cl)cc1Cl [TCMDC-131623],-2.968%
21,N#Cc1ccc2c(c1)CCN(CCC1CCC(NC(=O)/C=C/c3c[nH]c4c(Br)cccc34)CC1)CC2 (centres unmarked) [TCMDC-139672],-4.951%
22,Cc1nc(NCCc2cnc[nH]2)cc(NCc2ccccc2)n1 [TCMDC-135164],-1.635%
23,CN1CCCC1CCNCc1ccc(-c2ccc(CNCCc3ccccc3)cn2)cc1 (centres unmarked) [TCMDC-141617],85.17%
